Reference: PubChem BioAssay
The source made the active and inactive calls.

Experiments:
[1] = E. coli DRC41 culture turbidity changes, primary screen, E. coli filamentation inducer project, strain DRC41, OD650, 48 h (AID 1152);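 also: E. coli MC1000 strain DRC41 lacking acrAB efflux pump and sulA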; details: E. coli DRC41 (acrAB sulA), higher = more signal, called active from +8 up or from −8 down
[2] = small-molecule binders of probe aLefty1, primary screen, biochemical, small-molecule microarray, 635/667 nm fluorescence (AID 1153); details: higher = more signal;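 also: score merges spot fluorescence with signal-to-noise ratio from the scanned slide images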
[3] = PSAC antagonists in infected red cells, primary screen, cell-based, P. falciparum Indochina, OD700, 1 h (AID 1154); details: P. falciparum Indochina infected RBC osmotic lysis, higher = more signal, called active from +8 up or from −8 down
[4] = PSAC antagonists in infected red cells, primary screen, cell-based, P. falciparum Indochina, OD700, 2 h (AID 1155);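 also: lysis reports solute entry through the parasite surface anion channel PSAC; channel blockers reduce lysis of infected cells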; details: P. falciparum Indochina infected erythrocytes, osmotic lysis OD700; higher = more signal, called active from +8 up or from −8 down
[5] = osmotic lysis modulators in infected erythrocytes, primary screen, PSAC antagonist project, cell-based, P. falciparum Indochina, OD700, 3 h (AID 1156); details: higher = more signal, called active from +8 up or from −8 down
[6] = PSAC antagonists in infected red cells, primary screen, cell-based, P. falciparum Indochina, OD700, 18 h (AID 1157); details: P. falciparum Indochina infected erythrocytes, osmotic lysis OD700, 18 h; higher = more signal, called active from +8 up or from −8 down
[7] = modulators of S6 phosphorylation in cells, primary screen, cell-based, A549, cytoblot, luminescence, serum-stimulated (AID 1158); details: A549 phospho-S6 cytoblot, 5 h, higher = more signal;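 also: serum-stimulated A549 lung adenocarcinoma cells; signal is phosphorylated S6 detected by cytoblot immunostaining with HRP secondary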
[8] = biological target: NADPH oxidase 2 (Homo sapiens) (UniProt P04839); assay: NOX2-dependent H2O2 signal modulators, primary screen, NOX inhibitor project, cell-based, HEK293-NOX2, PMA-stimulated, Amplex Red fluorescence (AID 1159); details: 45 min, higher = more signal, called active from +8 up or from −8 down; also: test concentration not given here
Chain of NADPH oxidase 2 (Homo sapiens) (P04839 whole entry, looked up): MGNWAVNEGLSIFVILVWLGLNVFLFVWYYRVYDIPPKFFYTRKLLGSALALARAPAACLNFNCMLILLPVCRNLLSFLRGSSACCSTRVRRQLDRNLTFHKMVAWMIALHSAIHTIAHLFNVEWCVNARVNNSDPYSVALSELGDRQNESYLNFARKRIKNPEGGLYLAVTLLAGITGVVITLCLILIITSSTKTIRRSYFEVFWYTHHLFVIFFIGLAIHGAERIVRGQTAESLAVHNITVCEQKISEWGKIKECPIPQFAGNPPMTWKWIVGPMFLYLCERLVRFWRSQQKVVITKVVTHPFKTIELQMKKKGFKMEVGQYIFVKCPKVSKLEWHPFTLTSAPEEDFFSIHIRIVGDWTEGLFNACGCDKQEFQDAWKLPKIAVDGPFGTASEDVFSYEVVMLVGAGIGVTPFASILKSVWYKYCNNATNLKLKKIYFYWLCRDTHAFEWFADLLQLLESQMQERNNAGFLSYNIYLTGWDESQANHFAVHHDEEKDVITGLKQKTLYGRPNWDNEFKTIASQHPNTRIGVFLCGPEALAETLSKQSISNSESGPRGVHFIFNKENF

[9] = biological target: NADPH oxidase 4 (Homo sapiens) (UniProt Q9NPH5); assay: NOX4-dependent H2O2 signal modulators, primary screen, NOX inhibitor project, cell-based, HEK293-NOX4, tetracycline-induced, Amplex Red fluorescence (AID 1160); details: 45 min, higher = more signal, called active from +8 up or from −8 down
Chain of NADPH oxidase 4 (Homo sapiens) (Q9NPH5 whole entry, looked up): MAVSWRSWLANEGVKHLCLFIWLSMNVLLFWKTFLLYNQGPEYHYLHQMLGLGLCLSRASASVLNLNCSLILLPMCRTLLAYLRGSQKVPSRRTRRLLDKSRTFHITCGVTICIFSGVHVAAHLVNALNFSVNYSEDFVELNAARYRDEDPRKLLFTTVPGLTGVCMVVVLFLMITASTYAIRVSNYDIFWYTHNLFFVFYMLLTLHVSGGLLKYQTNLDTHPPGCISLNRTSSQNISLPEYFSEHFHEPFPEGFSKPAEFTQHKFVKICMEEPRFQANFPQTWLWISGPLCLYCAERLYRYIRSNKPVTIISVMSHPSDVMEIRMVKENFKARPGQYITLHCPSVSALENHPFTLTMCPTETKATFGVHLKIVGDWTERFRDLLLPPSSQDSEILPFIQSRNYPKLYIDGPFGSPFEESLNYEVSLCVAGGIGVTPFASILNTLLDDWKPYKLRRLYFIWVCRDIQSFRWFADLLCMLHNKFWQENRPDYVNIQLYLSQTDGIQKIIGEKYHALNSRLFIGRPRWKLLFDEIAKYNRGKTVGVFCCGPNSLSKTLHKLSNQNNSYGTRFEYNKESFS

[10] = biological target: NADPH oxidase 5 (Homo sapiens) (UniProt Q96PH1); assay: NOX5-dependent H2O2 signal modulators, primary screen, NOX inhibitor project, cell-based, HEK293-NOX5, Amplex Red fluorescence (AID 1161); details: HEK293-NOX5, ionomycin, 45 min, higher = more signal
Chain of NADPH oxidase 5 (Homo sapiens) (Q96PH1 whole entry, looked up): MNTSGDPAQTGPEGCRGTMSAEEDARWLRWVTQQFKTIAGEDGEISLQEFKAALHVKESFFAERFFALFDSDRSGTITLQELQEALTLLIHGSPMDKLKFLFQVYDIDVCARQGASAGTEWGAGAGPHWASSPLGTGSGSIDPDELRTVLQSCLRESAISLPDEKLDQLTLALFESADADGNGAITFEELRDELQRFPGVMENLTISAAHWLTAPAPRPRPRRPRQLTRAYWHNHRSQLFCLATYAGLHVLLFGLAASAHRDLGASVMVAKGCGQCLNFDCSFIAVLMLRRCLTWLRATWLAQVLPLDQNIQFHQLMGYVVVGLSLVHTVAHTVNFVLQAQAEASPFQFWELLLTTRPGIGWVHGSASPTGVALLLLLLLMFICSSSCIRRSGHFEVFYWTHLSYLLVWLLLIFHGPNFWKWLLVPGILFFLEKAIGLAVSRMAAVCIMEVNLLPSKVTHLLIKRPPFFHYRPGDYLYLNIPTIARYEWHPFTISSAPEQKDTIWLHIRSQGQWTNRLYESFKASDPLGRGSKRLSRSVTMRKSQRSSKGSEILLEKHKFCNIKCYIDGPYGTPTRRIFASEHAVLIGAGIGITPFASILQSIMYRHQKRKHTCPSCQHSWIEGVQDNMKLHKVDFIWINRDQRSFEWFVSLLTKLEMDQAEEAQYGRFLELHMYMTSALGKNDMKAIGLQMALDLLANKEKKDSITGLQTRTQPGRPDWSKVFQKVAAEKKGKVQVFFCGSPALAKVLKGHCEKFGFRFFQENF

[11] = A549 cell viability effects, profiling panel, calcein-AM fluorescence, 48 h, basal (AID 1162); details: higher = more signal; also: test concentration not given here
[12] = adipocyte viability effects, profiling panel, cell-based, 3T3-L1 adipocytes, calcein-AM fluorescence, 48 h, basal (AID 1163); details: 3T3-L1 adipocytes viability, higher = more signal; also: test concentration not given here
[13] = HepG2 cell viability effects, profiling panel, calcein-AM fluorescence, 48 h, basal (AID 1164); details: higher = more signal; also: test concentration not given here
[14] = MM1S cell viability effects, profiling panel, calcein-AM fluorescence, 48 h, basal (AID 1165); details: higher = more signal;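 also: viability of MM1S multiple myeloma cells under basal unstimulated conditions; test concentration not given here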
[15] = basal RPMI8226 viability, no added stimulus, profiling panel, cell-based, calcein-AM fluorescence, 48 h, PK04 Diversity Set (AID 1166); details: RPMI8226 myeloma viability, higher = more signal;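 also: cells grown under basal conditions without added stimulus; test concentration not given here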
[16] = basal HepG2 mitochondrial membrane potential changes, profiling panel, cell-based, JC-1 fluorescence, 24 h, 100 nL compound (AID 1167); details: higher = more signal; also: test concentration not given here
[17] = basal 3T3-L1 adipocyte mitochondrial potential changes, profiling panel, cell-based, JC-1 fluorescence, 3T3-L1 adipocytes, 24 h, 100 nL compound (AID 1168); details: JC-1 mitochondrial fluorescence, higher = more signal, called active from +8 up or from −8 down; also: test concentration not given here
[18] = basal RPMI8226 mitochondrial membrane potential changes, profiling panel, cell-based, JC-1 fluorescence, 24 h, 100 nL compound (AID 1169); details: RPMI8226 myeloma, JC-1 mitochondrial potential fluorescence, higher = more signal; also: test concentration not given here
[19] = basal MM1S mitochondrial membrane potential changes, profiling panel, cell-based, JC-1 fluorescence, 24 h, 100 nL compound (AID 1170); details: higher = more signal; also: test concentration not given here
[20] = A549 lung cancer cell viability effects, profiling panel, resazurin fluorescence, 24 h, PK04 Diversity Set (AID 1171); details: higher = more signal, called active from +8 up or from −8 down; also: test concentration not given here

C=C(C(=O)CC[C@@H](OC(=O)c1cccnc1)c1cccc(OCCO)c1)C(C)C
z-score [1]: 1.35 (inactive) | composite z-score [2]: -0.309 | z-score [3]: 13.8 (active) | z-score [4]: 0.717 (inactive) | z-score [5]: -0.204 (inactive) | z-score [6]: -1.02 (inactive) | z-score [7]: 0.62 | z-score [8]: -0.967 (inactive) | z-score [9]: -0.193 (inactive) | z-score [10]: -1.84 | z-score [11]: 0.281 | z-score [12]: 0.568 | z-score [13]: 1.19 | z-score [14]: -1.27 | z-score [15]: -0.855 | z-score [16]: -0.0539 | z-score [17]: -0.227 (inactive) | z-score [18]: -0.706 | z-score [19]: -0.928 | z-score [20]: 0.508 (inactive)

C=C(COC)/C(=C/C[C@@H](OC(=O)c1ccncc1)c1ccccc1OCCO)c1cnc2ccccc2c1
z-score [1]: 0.588 (inactive) | composite z-score [2]: 0.333 | z-score [3]: 25.7 (active) | z-score [4]: 11.5 (active) | z-score [5]: 0.518 (inactive) | z-score [6]: 1.09 (inactive) | z-score [7]: 0.261 | z-score [8]: 0.0701 (inactive) | z-score [9]: 0.217 (inactive) | z-score [10]: -1.13 | z-score [11]: 0.746 | z-score [12]: 0.317 | z-score [13]: -0.316 | z-score [14]: -3.18 | z-score [15]: -0.986 | z-score [16]: 2.78 | z-score [17]: -1.16 (inactive) | z-score [18]: -0.527 | z-score [19]: 1.61 | z-score [20]: 0.268 (inactive)

[N-]=[N+]=NCc1ccccc1C[C@@]1(C(N)=O)N=C(c2ccc(OCCCO)cc2)O[C@@H]1c1ccccc1N=[N+]=[N-]
z-score [1]: -1.04 (inactive) | composite z-score [2]: 0.045 | z-score [3]: 32.4 (active) | z-score [4]: 31.4 (active) | z-score [5]: 1.81 (inactive) | z-score [6]: 2.31 (inactive) | z-score [7]: -0.441 | z-score [8]: 0.0502 (inactive) | z-score [9]: -0.393 (inactive) | z-score [10]: -1.89 | z-score [11]: -0.908 | z-score [12]: -0.278 | z-score [13]: -0.705 | z-score [14]: -3 | z-score [15]: -3.1 | z-score [16]: -1.07 | z-score [17]: -0.71 (inactive) | z-score [18]: -1.08 | z-score [19]: -0.62 | z-score [20]: -0.583 (inactive)

COCCOC(=O)N1C(=O)[C@@]2(c3cc(C#CCCO)ccc31)[C@H](c1ccc(O)cc1)N1[C@H](c3ccccc3)[C@H](c3ccccc3)OC(=O)[C@H]1[C@@H]2C(=O)NC[C@H](O)c1ccccc1
z-score [1]: 1.49 (inactive) | composite z-score [2]: -0.218 | z-score [3]: 3.31 (inactive) | z-score [4]: 1.19 (inactive) | z-score [5]: 0.624 (inactive) | z-score [6]: 0.555 (inactive) | z-score [7]: 0.0833 | z-score [8]: 0.878 (inactive) | z-score [9]: 0.521 (inactive) | z-score [10]: -0.0839 | z-score [11]: 1.7 | z-score [12]: 0.617 | z-score [13]: 1.2 | z-score [14]: 0.0034 | z-score [15]: -0.409 | z-score [16]: -0.424 | z-score [17]: -1.55 (inactive) | z-score [18]: -0.429 | z-score [19]: -0.841 | z-score [20]: 0.908 (inactive)

CC(C)N1CC=CC23O[C@@H]4/C=C\CCCOC(=O)C4[C@H]2C(=O)N(C(C)CO)[C@@H]3C1=O (stereo not given in full)
z-score [1]: 2.12 (inactive) | composite z-score [2]: -0.195 | z-score [3]: 1.2 (inactive) | z-score [4]: 0.0831 (inactive) | z-score [5]: 1.07 (inactive) | z-score [6]: 0.429 (inactive) | z-score [7]: 0.979 | z-score [8]: 0.667 (inactive) | z-score [9]: 0.142 (inactive) | z-score [10]: 0.883 | z-score [11]: 0.0513 | z-score [12]: 0.512 | z-score [13]: -0.145 | z-score [14]: 0.967 | z-score [15]: 0.629 | z-score [16]: 0.412 | z-score [17]: -1.54 (inactive) | z-score [18]: 0.0317 | z-score [19]: -1.08 | z-score [20]: 0.753 (inactive)

C=CCNC(=O)[C@H]1[C@@H]2C(=O)O[C@@H](c3ccccc3)[C@@H](c3ccccc3)N2[C@@H](c2ccc(O)cc2)[C@]12C(=O)Nc1ccc(C#CCC(C(=O)OC)C(=O)OC)cc12
z-score [1]: 0.824 (inactive) | composite z-score [2]: -0.188 | z-score [3]: 8.47 (active) | z-score [4]: 1.51 (inactive) | z-score [5]: 0.416 (inactive) | z-score [6]: 0.432 (inactive) | z-score [7]: 0.0591 | z-score [8]: 1.82 (inactive) | z-score [9]: 0.194 (inactive) | z-score [10]: 1.93 | z-score [11]: 0.33 | z-score [12]: -0.0589 | z-score [13]: 0.102 | z-score [14]: -2.95 | z-score [15]: -4.12 | z-score [16]: -0.922 | z-score [17]: -0.363 (inactive) | z-score [18]: -0.891 | z-score [19]: 0.111 | z-score [20]: 0.0955 (inactive)

COC(=O)[C@@]1(Cc2ccc(F)cc2)[C@@H]2C(=CC(=O)[C@H]2CC(=O)C(=O)N2CCCC2)CN1C(=O)c1ccccc1
z-score [1]: -1.18 (inactive) | composite z-score [2]: 1.45 | z-score [3]: 3.94 (inactive) | z-score [4]: -0.607 (inactive) | z-score [5]: -2.12 (inactive) | z-score [6]: -1.03 (inactive) | z-score [7]: 1.84 | z-score [8]: -3.72 (inactive) | z-score [9]: -5.14 (inactive) | z-score [10]: -4.38 | z-score [11]: -1.77 | z-score [12]: 1.16 | z-score [13]: -1.32 | z-score [14]: -2.6 | z-score [15]: -4.29 | z-score [16]: 3.9 | z-score [17]: -0.568 (inactive) | z-score [18]: -0.686 | z-score [19]: -2.82 | z-score [20]: -1.97 (inactive)

CS(=O)(=O)CCOC(=O)C1=CC(CCCO)=CC(C2CC2)N(Cc2sc3ccccc3c2Cl)C=C1C(=O)OCCS(C)(=O)=O (stereo not given)
z-score [1]: -0.406 (inactive) | composite z-score [2]: 0.52 | z-score [3]: 12.8 (active) | z-score [4]: 2.13 (inactive) | z-score [5]: 0.978 (inactive) | z-score [6]: 1.41 (inactive) | z-score [7]: 0.248 | z-score [8]: -0.739 (inactive) | z-score [9]: -0.315 (inactive) | z-score [10]: -1.11 | z-score [11]: -0.768 | z-score [12]: 0.968 | z-score [13]: -0.344 | z-score [14]: -3.24 | z-score [15]: -3.05 | z-score [16]: 1.67 | z-score [17]: 0.182 (inactive) | z-score [18]: -0.843 | z-score [19]: -1.27 | z-score [20]: 0.459 (inactive)
